Among the data in PubChem BioAssay AID651657 (Broad Institute, 2012) are outcome values, retold here.

In the test the target is DNA repair and recombination protein RAD54-like (Homo sapiens) (UniProt Q92698). As to the kind of experiment: RAD54 Holliday junction migration blockers – biochemical, fluorescence, cherry-picked samples, dose series, confirmation (AID 651657). As to conditions: RAD54 branch migration, FAM/BHQ fluorescence, 60 min; series mostly up to 50 µM.

Entries with a potency or affinity are not part of this list. Calls of active or inactive are those of the source.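 Rule for the calls: active = signal falls, with fitted half-maximal concentration at most twice the top valid dose tested; inconclusive = flat curve with partial signal loss, or poor curve fit; inactive = the rest, including signal rising instead.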

Chain of DNA repair and recombination protein RAD54-like (Homo sapiens) (Q92698 whole entry, looked up): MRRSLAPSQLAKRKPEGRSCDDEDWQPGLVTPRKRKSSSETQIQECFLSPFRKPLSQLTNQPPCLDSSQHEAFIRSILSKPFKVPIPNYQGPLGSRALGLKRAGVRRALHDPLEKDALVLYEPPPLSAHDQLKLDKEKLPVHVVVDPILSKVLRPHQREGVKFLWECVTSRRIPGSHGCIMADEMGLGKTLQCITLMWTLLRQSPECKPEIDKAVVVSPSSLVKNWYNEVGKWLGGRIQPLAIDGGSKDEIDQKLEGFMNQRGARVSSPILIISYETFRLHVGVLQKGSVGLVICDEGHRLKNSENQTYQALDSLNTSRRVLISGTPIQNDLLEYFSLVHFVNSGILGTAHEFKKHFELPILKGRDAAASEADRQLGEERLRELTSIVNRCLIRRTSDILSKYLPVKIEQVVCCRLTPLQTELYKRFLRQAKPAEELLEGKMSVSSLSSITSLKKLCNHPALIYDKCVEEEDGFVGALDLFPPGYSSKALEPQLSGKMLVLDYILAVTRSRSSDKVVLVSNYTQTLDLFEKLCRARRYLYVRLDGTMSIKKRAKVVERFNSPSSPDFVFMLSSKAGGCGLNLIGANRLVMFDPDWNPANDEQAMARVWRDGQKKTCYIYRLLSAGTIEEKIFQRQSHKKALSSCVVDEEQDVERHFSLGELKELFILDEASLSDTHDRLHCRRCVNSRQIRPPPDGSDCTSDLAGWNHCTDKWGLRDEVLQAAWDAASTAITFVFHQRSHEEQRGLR

With `Cc1c(Cl)ccc(S(=O)(=O)NCCCn2ccnc2)c1Cl`, the outcome was inactive.
In the case of `Cc1ccc(S(=O)(=O)N2CCOCC2)c(C)c1NS(C)(=O)=O`, the result was inactive.
The entry for `CCOC(=O)c1[nH]c2cc3c(cc2c1CCCN1C(=O)c2ccccc2C1=O)OCCO3` is “inactive”; for `CCN1CCN(c2cc(C)c3cc(NC(=S)N4CCCC(C)C4)ccc3n2)CC1` (stereo not drawn) it is “inactive”; for `Cc1ccnc(Nc2nc(-c3sc(C)nc3C)cs2)c1` it is “inactive”.
The entry for `COCCCNCCC(CCC(C)C)c1ccc2c(c1)OCO2` (stereo not drawn) is “inactive”; for `Cc1ccc(S(=O)(=O)NCCCNS(=O)(=O)c2ccccc2[N+](=O)[O-])cc1` it is “inactive”.
The entry for `COc1cc(NC(=O)c2cccnc2Sc2ccc(C)c(C)c2)cc(OC)c1OC` is “inactive”; for `Cc1ccc(OCC(=O)Nc2cccc(-c3nnc(-c4ccccc4)o3)c2)c(C)c1` it is “inactive”; for `CCN1CCN(c2cc(C)c3cc(NC(=S)N4CCC5(CC4)OCCO5)ccc3n2)CC1` it is “inactive”.
Turning to `CCN1CCN(c2cc(C)c3cc(NC(=S)N4CC(C)CC(C)C4)ccc3n2)CC1` (stereo not drawn), the outcome was inactive.
The entry for `Cc1ccc(C)c(N2CCN(C(=S)Nc3ccc4nc(N5CCN(C)CC5)cc(C)c4c3)CC2)c1` is “inactive”.
The entry for `c1ccc(-c2nnc(SCc3nc4ccccc4[nH]3)o2)cc1` is “inactive”.
The entry for `Cc1cccc(Cn2c(Sc3nc(C)cs3)nc3c2c(=O)[nH]c(=O)n3C)c1` is “inactive”; for `COc1ccccc1NC(=O)CNC(=O)c1ccccc1` it is “inactive”; for `O=C1C(c2ccc(F)cc2)N(C2CCCCC2)C(=O)CN1C1CCCC1` (stereo not drawn) it is “inactive”.
Take `O=C(CS(=O)(=O)c1ccccc1)Nc1ccc(Br)cn1`: the outcome was inactive.
The entry for `COc1ccccc1CNC(=O)c1cccs1` is “inactive”; for `CN(C)CCCN(C(=O)CCOc1ccccc1)c1nc2ccc(F)cc2s1` it is “inactive”.
`CCOC(=O)C1C(=O)NC(N2CCN(c3ccccc3)CC2)=NC1c1ccco1` (stereo not drawn): the result was inactive.
Consider `O=C(Nc1ccc2c(c1)OCO2)c1cc(-c2ccncc2)nc2ccccc12`, for which the result was inactive.
On to `Cc1cccc2cc3c(N)c(C#N)sc3nc12`, for which the outcome was inactive.
Turning to `CC(C)CSc1ncc(-c2cccc(C(F)(F)F)c2)cn1`, the outcome was inactive.
